Measured values: the supplement of paper PMC6555819

What was measured:
Test in all cases: PBM binding z-score (relative to random genomic background probes); higher = stronger binding; sequences stand for … in GC…GCGATTGACAGCGTAGAATGAAGG
[1] = system: RARb homodimer (NR concentration 270 nM)
Outline: (§1)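 Probes were double-stranded and carried 34-nt variable regions with direct-repeat seeds, single-nucleotide variants, half-site ablations and random human genomic background sequences, printed on custom Agilent 4×180K protein-binding microarrays. Arrays were incubated 1 h with ligand-free nuclear receptor dimers in PBS pH 7.4, 2% milk, 0.02% Triton X-100, 1 mM DTT, 0.2 mg/mL BSA and 0.4 mg/ml salmon testes DNA. Antibodies against each partner (one per run) detected binding, and scanned fluorescence was regression-normalized. Binding z-scores use the random background probes as reference.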

[2] = system: RARg:RXRa (NR concentration 270 nM, RXRa partner concentration 90 nM)
Outline: as §1

[3] = system: RARg homodimer (NR concentration 270 nM)
Outline: as §1

[4] = system: RXRa DBDmut IVT, anti-RXR (DBD mutation: RXRa K156A/R161A, NR concentration 90 nM)
Outline: as §1

[5] = system: RXRa homodimer (NR concentration 180 nM)
Outline: as §1

[6] = system: THRa:RXRa (NR concentration 90 nM, RXRa partner concentration 90 nM)
Outline: as §1

[7] = system: THRa homodimer (NR concentration 90 nM)
Outline: as §1

[8] = system: VDR:RXRa (NR concentration 270 nM, RXRa partner concentration 90 nM)
Outline: as §1

[9] = system: VDR homodimer (NR concentration 270 nM)
Outline: as §1

Sequence	PBM binding z-score [1]	PBM binding z-score [2]	PBM binding z-score [3]	PBM binding z-score [4]	PBM binding z-score [5]	PBM binding z-score [6]	PBM binding z-score [7]	PBM binding z-score [8]	PBM binding z-score [9]
TCTATTAGTTGATTCGGGCAACCGAAACAGCGGA	0.249	0.385	0.285	1.15	0.328	0.247	0.0848	0.506	0.228
CGTCCAAGGTCAATGCTAAGTCAGTGAAAGCATT	3.83	5.54	6.06	3.39	4.48	3.72	1.98	3.83	2.06
CGAACTAGGTCACCGGAAGGTCAAAGTCCGCATG	5.45	8.27	7.14	2.43	6.38	4.36	2.81	5.8	4.01
CGTCAAAGTTCAACTAAGGGAACGTAAAGCACGC	3.93	5.85	6.56	4.65	5.21	4.49	0.0368	4.35	3.51
ATCTCTAGGTAAGACTCAGTTCAGTAAAGAACGC	0.871	0.41	0.438	0.632	0.0419	0.985	0.878	1.12	1.74
GGAACGAGGACAAAGTTGATAGCATCTGTCGACG	0.33	0.769	1.2	1.23	0.361	2.36	0.861	-0.104	0.141
CTCGAAAGGTGGGTTGAGGTGAGTATACGGATAA	1.3	0.297	0.548	-0.0446	0.396	4.18	1.75	0.817	0.756
AATACAGGGTCATCGTAGGCCAGAGTTCGCACAG	3.88	5.67	5.21	3.68	6.43	4.77	1.65	5.79	5.37
TGAGTGAGGTTATAAGATCAGGGAACGTTGCAAA	0.44	1.43	1.12	0.109	1.88	1.59	0.117	–	0.655
ATATGTAGGTTATCGGGTAATTCAGTTTGCGCAT	0.9	0.94	0.821	0.617	1.05	1.29	1.26	1.54	1.3
CGAACTAGGTCATTGACAGGACAGTGATTAGTAA	2.83	4.5	4.52	2.49	2.47	2.9	1.05	2.47	1.52
TCATGTAGATCAAAGGTTAAGAAAGCCGAAGCCT	1.55	1.96	0.89	1.08	3.55	1.37	-0.229	1.66	-0.0577
TCTGCTAGGGCAGTTGGTCAGCTAACGAGCTGCC	0.33	-0.0411	0.49	-0.0574	-0.74	-0.754	-0.968	-0.663	-1.08
GGAACGAGGGCATTCGAATTGATAGCATGGCGAT	0.601	1.21	1.55	3.14	0.908	0.827	-0.231	1.13	1.99
TAGCCTAGGTCATTGAGGGGCCAGTATAGAAAGC	2.97	5.82	4.34	1.59	2.82	3.05	0.714	3.07	1.16
TCTATTAGTTGAATAGGGCAACCGAAACAGCGGA	0.977	0.99	0.765	0.685	0.759	0.247	-0.423	–	-0.139
TCATATAGGTAAATGCCAGGTGAAAGTCCGATCT	0.815	0.611	0.433	1.64	0.912	2.02	1.33	1.12	0.435
AGAATGAGGTTCTACGTAGATCAGGGAAGAAAGT	-0.327	-0.12	0.0722	0.025	-0.0793	-0.0436	-0.709	-0.436	-0.322
CCTAGGAGGCCAGGGTCACTCAAGCATTTCGCTT	2.95	2.9	2.55	-0.274	3.08	2.8	0.866	2.44	1.02
CCTACTGGGCCAAAAAGGTCATAGATGCCGATAA	4.35	4.63	4.54	0.263	5.22	3.08	0.589	4.4	2
AGAATGAGGATAAGATCAGGGAAACAGAATACAT	-0.0231	0.224	0.322	-0.458	0.578	1.42	0.69	-0.0497	-0.103
ACAGACAGGTGAGTGAATGTAACTCAGCTGGACG	-0.316	0.386	0.453	-0.311	0.676	0.0176	-0.644	-0.36	-0.199
ATTTGTAGGTTAAGGGTCATTCAGGTTGGTTCGC	3.97	5.34	4.15	2.49	6.91	3.76	2.55	6.08	5.33
AGAACGAGGGCACGCTGAGTTAATAGCAGAGTAG	0.988	2.08	2.41	1.8	1.44	2.05	0.0156	1.69	1.08
GGAACGAGGGTAAGTTGATAGCAGAGTTTGATGG	0.494	0.154	0.437	0.818	0.178	0.12	-0.196	-0.217	0.755
ATATGTTGGTTACATCCGGGTCATTCAGGCTATG	2.54	1.79	1.29	0.674	2.18	3.16	2.45	3.42	2.26
